Experimental findings from PubChem BioAssay AID1721 (National Center for Advancing Translational Sciences (NCATS), 2009) are described below.

Hit rate of the full screen: of about 290,000 compounds, about 1,100 (0.38%) were called active. Entries that show only a call come without a potency. For the sample, actives were picked, then their nearest neighbours and some compounds at random. Unmarked numbers belong to inactive results. Calls follow the shape of the dose curve; as a rule, active = well fitted inhibition curve with a large enough effect; inconclusive = small, poorly fitted or top-dose-only effect, or another doubt; inactive = no such curve, though single readings can be large or run the other way.
Potency is read from the fitted curve at half-maximal effect.

For the test, the target named is Pyruvate kinase (Leishmania mexicana) (UniProt Q27686). Put plainly: qHTS Assay for Inhibitors of Leishmania Mexicana Pyruvate Kinase (LmPK). The settings on record: purified LmPK, Kinase-Glo ATP luminescence, 1 h; series mostly up to 57.5 µM. The source says: NIH Chemical Genomics Center [NCGC] Malcolm Walkinshaw, Hugh Morgan, Linda Gilmore University of Edinburgh, UK MLPCN Grant: 1 R03 MH085697-01 NCGC Assay Overview: Pyruvate kinase (L. Mexicana) (LmPK) enzyme was supplied as a highly purified (>95% pure) sulphate-free preparation from University of Edinburgh, UK and assayed for its ability to generate ATP from ADP using phosphoenolpyruvate (PEP) as a substrate. ATP generation was detected in a coupled reaction by luciferase-mediated luminescence, an ATP-dependent process. […] The enzyme was assayed at an intermediate level of activity to screen for both inhibitors and activators.
Pyruvate kinase (Leishmania mexicana), sequence (Q27686 whole entry, looked up): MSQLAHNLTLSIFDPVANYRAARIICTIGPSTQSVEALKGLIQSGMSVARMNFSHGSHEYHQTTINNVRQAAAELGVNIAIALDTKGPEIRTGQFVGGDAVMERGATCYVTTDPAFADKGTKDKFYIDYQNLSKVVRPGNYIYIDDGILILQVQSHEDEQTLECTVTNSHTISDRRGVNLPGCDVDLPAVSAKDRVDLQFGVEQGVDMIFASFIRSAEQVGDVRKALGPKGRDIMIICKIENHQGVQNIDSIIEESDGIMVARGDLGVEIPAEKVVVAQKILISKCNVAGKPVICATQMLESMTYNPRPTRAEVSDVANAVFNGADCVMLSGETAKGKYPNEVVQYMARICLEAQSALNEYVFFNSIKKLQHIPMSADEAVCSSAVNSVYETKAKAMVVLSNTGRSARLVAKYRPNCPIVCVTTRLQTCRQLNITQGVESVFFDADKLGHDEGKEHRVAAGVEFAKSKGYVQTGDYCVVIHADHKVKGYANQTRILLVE
NCGC Assay Protocol Summary: Three uL of enzyme mix (kept on ice) in assay buffer (50 mM Imidazole pH7.2, 50 mM KCl, 7 mM MgCl2, 0.01% Tween 20, 0.05% BSA) containing PEP (0.5 mM final concentration) and LmPK (0.1 nM final concentration) was dispensed into white solid bottom 1,536 well microtiter plates. 23 nL of compound were delivered by a pin tool and 1 uL of ADP mix in assay buffer (r.t; 0.1 mM final ADP concentration) was added. Plates were incubated at room temperature for 1 hour. Two uL of detection mix (Kinase-Glo, Promega; at 4 degree Celsius protected from light) was added and luminescence read by a ViewLux (Perkin Elmer) at 1 second exposure/plate. Data were normalized to the uninhibited and AC100 inhibition (no enzyme). To monitor activation, the first column contained a five-fold concentration of LmPK (0.5 nM).
In general terms: Quantitative high-throughput screening tests each substance at several concentrations.
Consider `COc1ccc(CCN2CC(C(=O)NCCN3CCNC3=O)CCC2=O)cc1` (centres undefined), for which the Potency entry was “inactive”. Same read-out and setting: the result for `Cc1cc(NC(=O)c2ccc(F)cc2)ccc1NC(=O)c1ccco1` reads “inactive”; that for `O=C(c1ccc(F)cc1)n1c(=S)nc2ccccn21`, 5.01 µM (active). As to `CCC1CCCCN1CCCNC(=O)c1cc2c(Cl)nc3ccccc3c2s1` (centres undefined), the Potency result is “inactive”. Consider `CCCCCCCC1=Cc2ccc(F)cc2C(C(C(=O)OC)C(=O)OC)N1C(=O)OC` (centres undefined), for which the activity change, negative = inhibition was -1.7% [at 11.5 µM]. Turning to `Cc1cc2c(c(=O)n1Cc1ccccc1)C1O[C@](CCCCN3C(=O)c4ccccc4C3=O)(Cc3ccccc31)O2`, the activity change, negative = inhibition is -8.6% [at 11.5 µM].

`COC(=O)c1ccc2c(C(C)(C)O)c(C(C)(C)O)[nH]c2c1`: the Potency entry is “inactive”.

On to `Cc1occc1C(=O)Nc1nnc(-c2ccncc2)s1`, for which the Potency result was “inactive”.

In the case of `Cc1ccc(-n2c(-c3ccc(Cl)cc3)n[nH]c2=S)cc1`, the Potency is 14.1 µM (active).

Consider `Nc1ncc(-c2cc3ccccc3oc2=O)s1`, for which the Potency is 11.2 µM (active). `C=CCN1c2ccccc2[C@]23C[C@@H](C(=O)OC)N(S(=O)(=O)c4ccc([N+](=O)[O-])cc4)C2=NC(C(=O)OC)=C(C(=O)OC)[C@H]13`: the activity change, negative = inhibition was -3.12% [at 11.5 µM]. As for `COc1cccc(CNC(=O)C2CCCN(S(=O)(=O)N3CC(C)CC(C)C3)C2)c1` (centres undefined), the Potency result was “inactive”. As for `CC(=O)Oc1ccccc1C(=O)Nc1ncc([N+](=O)[O-])s1`, the Potency is 12.6 µM (active). As for `CCn1c(CNS(=O)(=O)c2ccc(Cl)cc2)n[nH]c1=S`, the Potency entry is “inactive”.

Regarding `CC(=O)Nc1ccc(NC(=O)c2ccc3c(c2)C(=O)N(c2ccccc2C)C3=O)cc1`, the Potency entry is “inactive”. In the case of `O=C(CCS(=O)(=O)c1ccccc1)NC1CCCC1`, the Potency result was “inactive”.

Turning to `O=C(Nc1nnc(C2CC2)s1)c1cc(Cl)sc1Cl`, the Potency result was “inactive”. Consider `COc1ccccc1CC(=O)Nc1ccc(F)cc1F`, for which the Potency entry was “inactive”. `Cn1c(-c2ccco2)nc2cc3ccccc3cc21`: the Potency is 12.6 µM (active). In the case of `COc1cccc(/C=C/c2ccc3ccccc3n2)c1OC(C)=O`, the Potency is 25.1 µM (active).

Take `COc1cccc(C(=O)Nc2ccc(N3CCN(C(=O)c4ccco4)CC3)cc2)c1`: the Potency result was “inactive”. For the compound `C=CCn1c(C)cc(C2=NNC(=NCC)SC2)c1C`, the Potency was 14.1 µM (active). In the case of `COc1cccc(C(=O)NNC(=O)c2cccc(F)c2)c1`, the Potency entry was “inactive”. In the case of `Cc1ccc(N(C(=O)C(F)(F)F)C(C(=O)NC2CCCCC2)c2ccncc2)cc1C` (centres undefined), the Potency result was “inactive”. With `COc1ccc(NC(=O)C(CC(C)C)NC(=O)C2CCC(C)CC2)cc1` (centres undefined), the Potency result is “inactive”. Same read-out and setting: as for `CCOc1ccc(C2NC(=S)NC3=C2CCc2ccccc23)cc1` (centres undefined), the entry is “inactive”; as for `CN(C)C(=O)Cn1c(=O)n(S(=O)(=O)c2ccccc2)c2ccccc21`, “inactive”.

For `CC(C)OC(=O)c1ccc(COc2ccc3ccc(=O)oc3c2)o1`, the Potency result is “inactive”. Regarding `CCOc1ccc(N(CC(=O)Nc2cccc(OC)c2)S(C)(=O)=O)cc1`, the Potency entry was “inactive”.

For `O=C(CN1C(=O)c2ccccc2C1=O)NCc1ccc(C(=O)O)cc1`, the Potency result is “inactive”. Turning to `CC(C)CC(=O)NC(=S)NNC(=O)c1cccc([N+](=O)[O-])c1`, the Potency result was “inactive”. As for `Cc1ccc(CN2CCN(c3ncccn3)CC2)c(C)c1`, the Potency entry is “inactive”. With `O=C(O)c1ccc(-n2nc(-c3ccccc3)c3ccccc3c2=O)cc1`, the Potency entry was “inactive”.

For `CCCn1c(C(C)Nc2nc(-c3ccc(C)cc3)cs2)nc2cc(Cl)c(N3CCCCC3)cc21` (centres undefined), the Potency result is “inactive”. Turning to `O=C(Nc1cccc([N+](=O)[O-])c1)c1ccc2c(c1)OCO2`, the Potency result was “inactive”. In the case of `CCCCCC(=O)NC(=S)NNC(=O)c1ccc([N+](=O)[O-])cc1`, the Potency is 31.6 µM (active).

With `c1ccc2[nH]c(-c3nc4ccccc4[nH]3)nc2c1`, the Potency was 8.91 µM (active). As to `O=C(Nc1ccccc1)c1ccc2c(c1)OCCCO2`, the Potency entry was “inactive”. In the case of `Cc1ccc(OCc2n[nH]c(=S)n2-c2ccc(C)cc2)cc1`, the Potency result is “inactive”. As for `COc1ccccc1-n1cn[nH]c1=S`, the Potency entry is “inactive”. For the compound `O=C(Nc1nnc(C2=COCCO2)o1)c1ccc([N+](=O)[O-])s1`, the Potency result is “inactive”. The same measure, in the same setting: as for `O=C(COc1ccc(S(=O)(=O)Nc2cccc(C(F)(F)F)c2)cc1)N1CCOCC1`, the entry is “inactive”.

As for `C[C@H]1Cc2c(COc3ccccc3)nc3c(c2CO1)CN(C(=O)NCc1ccco1)CC3`, the activity change, negative = inhibition was 4.14% [at 11.5 µM]. Consider `NNC(=O)CNC(c1ccccc1)c1cc(Cl)ccc1NC(=O)c1ccccc1` (centres undefined), for which the Potency result is “inactive”. As for `Cn1cccc1-c1nc2ccccc2n1C`, the Potency entry was “inactive”.

On to `Cc1cc(C)c(OCC(=O)N(Cc2cccs2)C2CCS(=O)(=O)C2)c(C)c1` (centres undefined), for which the Potency entry was “inactive”. As to `O=c1[nH]c2ccccc2n2c(-c3ccccc3)nnc12`, the Potency was 3.16 µM (active).

As to `O=C(c1ccc(F)cc1)n1cc(C(=S)N2CCOCC2)c2ccccc21`, the Potency entry was “inactive”. Consider `CN1CCN(C(=O)C(=O)c2cn(CC(=O)N3CCCC3)c3ccccc23)CC1`, for which the Potency result was “inactive”.

On to `c1c2c(cc3sc(N4CCCCC4)nc13)OCCO2`, for which the Potency is 6.31 µM (active). Consider `CCCNC(=O)CCc1c(C)nc2c(c(C)nn2-c2ccc(C)cc2)c1C`, for which the Potency entry is “inactive”. Regarding `COc1ccc(-n2ncc3c2CC(C)(C)CC3NC(=O)CCc2c(C)noc2C)cc1` (centres undefined), the Potency result is “inactive”. On to `CC1(C(=O)O)CCC(C(=O)Nc2ccc(Cl)c(Cl)c2)C1(C)C` (centres undefined), for which the Potency result was “inactive”. Take `COc1ccc(CCNCc2c(-c3ccccc3)n(C)c3ccccc23)cc1`: the Potency entry is “inactive”.
